For 40 sequences, PBM binding z-score results are on record in the supplement of paper PMC6555819.

For the first experiment, the system named is PPARg DBDmut IVT, anti-PPARg (DBD mutation: PPARg1 K132A/R137A, NR concentration 270 nM). Description: PBM binding z-score (relative to random genomic background probes); higher = stronger binding; sequences stand for … in GC…GCGATTGACAGCGTAGAATGAAGG
A digest of the protocol:
(§1)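 Binding z-scores were set against random background probes. The data came from custom Agilent 4×180K protein-binding microarrays carrying double-stranded probes with 34-nt variable regions, incubated 1 h with ligand-free nuclear receptor dimers. Partner-specific antibodies detected binding, and scanned fluorescence was regression-normalized.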
For the sequence TTACCAAGGTGAGCTGAGCTCGTTGATCCAACTC, the PBM binding z-score turned out to be 0.147.

Consider AGAACGAGGGCAATAAGTTGATAGCACGGGTGGC, for which the PBM binding z-score was -0.691.

Turning to CGTCAAAGATCAACTAAGGTAACGTAAAGCACGC, the PBM binding z-score came out at 0.489.

For the sequence AGAACGAGGGCAAGCTGAGTTGATAGCAGAGTAG, the PBM binding z-score was -0.565.

Regarding TTACCAAGGTGAAGGGTCGTTGATGCACGCCTTG, the PBM binding z-score is -0.561.

CCGACTGGGGCAGAACGGTTACCATACCATCCGG returned a PBM binding z-score of -1.18.

Turning to TCATATAGGTGAATGCTAGGTGAAAGTCCGATCT, the PBM binding z-score was 1.82.

On to TGGCCTAGGTCATTGGGCCAGTATAGTACGCATC, for which the PBM binding z-score is -1.26.

In turn, TCTTGTAGGTCAAGCAGGTTAAGAAAGCCTGAGT registered a PBM binding z-score of 1.83.

The sequence ATCGAAAGGTCGAGGTGATTATAGAGAAAGGGAA returned a PBM binding z-score of 1.21.

CGAACGAGGGCATGGGTTGATAGCAAATGCCGAT displayed a PBM binding z-score of 0.301.

TTATATAGGTAAACAGGTGAAAGTCCGTAAGTTA had a PBM binding z-score of 1.83.

As to CCTACTGGGCCAAAAAGGTCATTGAGGCCGATAA, the PBM binding z-score is -0.0751.

Sequence CCTACTGGGCCAAAGGTCATTCATTCCAATGCTC yielded a PBM binding z-score of -0.185.

In turn, TAGCCTACGTCAGATCGGGCCAGTATACGCTATA had a PBM binding z-score of 0.256.

On to ATCTCTAGGAAACAAGTTCAGTGAAAGAGAGGAC, for which the PBM binding z-score worked out at 0.509.

CCAACTAGGTCAGAACAGGACAGTGAAGGATGAT registered a PBM binding z-score of 1.17.

In turn, CCGACTGCGGCATAAGGTTACCATAAGCCAGCCC yielded a PBM binding z-score of -0.753.

A further experiment deals with PPARg homodimer (NR concentration 180 nM). The description is as above. An outline of the steps:
as §1
Consider CTCGAAAGGTCGGTTGAGGTGAGAATACGGATAA, for which the PBM binding z-score turned out to be 0.742.

With TCTGCTAGGTCAGCTGGTCAGCTAACGAGCTGCC, the PBM binding z-score was found to be 0.0537.

GCTTGTAGATCATGGTTAAGAAAGACTAAGCTAA: the PBM binding z-score is 0.17.

For the sequence TCTGCTAGGTCAGTTTGTCAGCTAACGAGCTGCC, the PBM binding z-score was -0.156.

TCATATAGGTAAATGCTAGTTGAAAGTCCGATCT returned a PBM binding z-score of 0.913.

Sequence TCTCGGAGGACACGTAAGGTCAGAGCTCGACATC displayed a PBM binding z-score of 1.75.

For ATGTCTAGGTAAAGATAGTTCAGTGAATGCAAAT, the PBM binding z-score is 0.188.

For the sequence TATACAGGGTCAAAGTCCAGAGTACGAATGTCGA, the PBM binding z-score was 3.98.

With GGAACCAGGGCAAGTTGATAGCAGAGTTTGATGG, the PBM binding z-score was found to be 1.02.

With CCTAGCAGGCCAGGGTCACTGAAGCATTTCGCTT, the PBM binding z-score stood at 1.08.

In turn, CGTCCAAGGTCAATGCTAGGACAGTGAAAGCATT yielded a PBM binding z-score of 1.7.

CCTACTGGGCCATTCATAGGTCATTGATCATATG showed a PBM binding z-score of 1.33.

CGAACTAGGTGATCCAGGACAGTGAATACATTGA registered a PBM binding z-score of 0.425.

In turn, ACTAGCAGGTCAAGTTTGGGTCACTCAAACAAAG returned a PBM binding z-score of 3.76.

Sequence TCTCGTAGATCAAGCAGGTTAAGAAAGCCTGAGT registered a PBM binding z-score of -0.511.

With GCTGCTAGGTCAGTTTGGTCAGCTAACGGGTACG, the PBM binding z-score amounted to 0.433.

As for CCTACTGGGCCATCAGATCATTGATATCAACGTT, the PBM binding z-score was -0.139.

Take CCGAGTGGGGCAGAAAGGTTACCATACCATCCGG: the PBM binding z-score was 0.799.

For the sequence AGTCAAAGTTCACTAGGTAACCTAAGATTCAGCT, the PBM binding z-score came to 2.98.

On to TCTAGCAGGCCCGAGGGTCACTCAAGAGGTACGG, for which the PBM binding z-score stood at 0.169.

Consider TCGACTAGGTTACCAATGGGGCATTCAGCTTTCT, for which the PBM binding z-score was determined as 0.845.

GCGACTGGGGCATCAGCAGGTTAGCATAACTTAA: the PBM binding z-score was -0.262.

TTACCAAGGTGAGCTGAGCTCGTTGATCCAACTC had a PBM binding z-score of -0.967.

As for AGAACGAGGGCAATAAGTTGATAGCACGGGTGGC, the PBM binding z-score came to 0.0949.

As for CGTCAAAGATCAACTAAGGTAACGTAAAGCACGC, the PBM binding z-score stood at 0.91.

On to AGAACGAGGGCAAGCTGAGTTGATAGCAGAGTAG, for which the PBM binding z-score was determined as 0.238.

As to TTACCAAGGTGAAGGGTCGTTGATGCACGCCTTG, the PBM binding z-score came out at 0.981.

CCGACTGGGGCAGAACGGTTACCATACCATCCGG displayed a PBM binding z-score of -0.513.

Consider TCATATAGGTGAATGCTAGGTGAAAGTCCGATCT, for which the PBM binding z-score came to 1.06.

On to TGGCCTAGGTCATTGGGCCAGTATAGTACGCATC, for which the PBM binding z-score amounted to 1.98.

Take TCTTGTAGGTCAAGCAGGTTAAGAAAGCCTGAGT: the PBM binding z-score was 1.66.

Consider ATCGAAAGGTCGAGGTGATTATAGAGAAAGGGAA, for which the PBM binding z-score came to 1.85.

In turn, CGAACGAGGGCATGGGTTGATAGCAAATGCCGAT gave a PBM binding z-score of 0.704.

Sequence TTATATAGGTAAACAGGTGAAAGTCCGTAAGTTA came in with a PBM binding z-score of 1.4.

In the case of CCTACTGGGCCAAAAAGGTCATTGAGGCCGATAA, the PBM binding z-score stood at 2.79.

CCTACTGGGCCAAAGGTCATTCATTCCAATGCTC gave a PBM binding z-score of 4.56.

As to TAGCCTACGTCAGATCGGGCCAGTATACGCTATA, the PBM binding z-score was -1.51.

The sequence ATCTCTAGGAAACAAGTTCAGTGAAAGAGAGGAC had a PBM binding z-score of 0.901.

CCAACTAGGTCAGAACAGGACAGTGAAGGATGAT came in with a PBM binding z-score of 1.73.

Consider CCGACTGCGGCATAAGGTTACCATAAGCCAGCCC, for which the PBM binding z-score worked out at 0.108.

The subject of the next experiment is PXR:RXRa (NR concentration 270 nM, RXRa partner concentration 90 nM). The description is as above. A digest of the protocol: as §1
With CTCGAAAGGTCGGTTGAGGTGAGAATACGGATAA, the PBM binding z-score was found to be 3.13.

TCTGCTAGGTCAGCTGGTCAGCTAACGAGCTGCC returned a PBM binding z-score of 0.279.

As for GCTTGTAGATCATGGTTAAGAAAGACTAAGCTAA, the PBM binding z-score is -0.334.

On to TCTGCTAGGTCAGTTTGTCAGCTAACGAGCTGCC, for which the PBM binding z-score is 0.322.

The sequence TCATATAGGTAAATGCTAGTTGAAAGTCCGATCT displayed a PBM binding z-score of 0.488.

In turn, TCTCGGAGGACACGTAAGGTCAGAGCTCGACATC registered a PBM binding z-score of 3.15.

As for ATGTCTAGGTAAAGATAGTTCAGTGAATGCAAAT, the PBM binding z-score was 0.798.

Sequence TATACAGGGTCAAAGTCCAGAGTACGAATGTCGA gave a PBM binding z-score of 4.6.

For GGAACCAGGGCAAGTTGATAGCAGAGTTTGATGG, the PBM binding z-score turned out to be 0.554.

The sequence CCTAGCAGGCCAGGGTCACTGAAGCATTTCGCTT displayed a PBM binding z-score of 3.04.

CGTCCAAGGTCAATGCTAGGACAGTGAAAGCATT: the PBM binding z-score came out at 3.22.

As to CCTACTGGGCCATTCATAGGTCATTGATCATATG, the PBM binding z-score was found to be 1.8.

As to CGAACTAGGTGATCCAGGACAGTGAATACATTGA, the PBM binding z-score was -0.38.

For ACTAGCAGGTCAAGTTTGGGTCACTCAAACAAAG, the PBM binding z-score is 4.22.

Turning to TCTCGTAGATCAAGCAGGTTAAGAAAGCCTGAGT, the PBM binding z-score is 0.225.

As for GCTGCTAGGTCAGTTTGGTCAGCTAACGGGTACG, the PBM binding z-score was 0.0587.

CCTACTGGGCCATCAGATCATTGATATCAACGTT had a PBM binding z-score of -0.487.

With CCGAGTGGGGCAGAAAGGTTACCATACCATCCGG, the PBM binding z-score stood at 1.05.

AGTCAAAGTTCACTAGGTAACCTAAGATTCAGCT: the PBM binding z-score was 4.37.

For the sequence TCTAGCAGGCCCGAGGGTCACTCAAGAGGTACGG, the PBM binding z-score was 1.35.

On to TCGACTAGGTTACCAATGGGGCATTCAGCTTTCT, for which the PBM binding z-score was 0.199.

The sequence GCGACTGGGGCATCAGCAGGTTAGCATAACTTAA gave a PBM binding z-score of -0.392.

On to TTACCAAGGTGAGCTGAGCTCGTTGATCCAACTC, for which the PBM binding z-score is -0.427.

AGAACGAGGGCAATAAGTTGATAGCACGGGTGGC gave a PBM binding z-score of 1.09.

Take CGTCAAAGATCAACTAAGGTAACGTAAAGCACGC: the PBM binding z-score worked out at 1.32.

AGAACGAGGGCAAGCTGAGTTGATAGCAGAGTAG: the PBM binding z-score was 1.13.

With TTACCAAGGTGAAGGGTCGTTGATGCACGCCTTG, the PBM binding z-score is 1.57.

In the case of CCGACTGGGGCAGAACGGTTACCATACCATCCGG, the PBM binding z-score was -0.96.

TCATATAGGTGAATGCTAGGTGAAAGTCCGATCT gave a PBM binding z-score of 0.532.

TGGCCTAGGTCATTGGGCCAGTATAGTACGCATC registered a PBM binding z-score of 1.4.

TCTTGTAGGTCAAGCAGGTTAAGAAAGCCTGAGT came in with a PBM binding z-score of 3.63.

The sequence ATCGAAAGGTCGAGGTGATTATAGAGAAAGGGAA displayed a PBM binding z-score of 2.51.

Regarding CGAACGAGGGCATGGGTTGATAGCAAATGCCGAT, the PBM binding z-score turned out to be 0.517.

In turn, TTATATAGGTAAACAGGTGAAAGTCCGTAAGTTA gave a PBM binding z-score of 0.532.

For CCTACTGGGCCAAAAAGGTCATTGAGGCCGATAA, the PBM binding z-score came out at 5.38.

CCTACTGGGCCAAAGGTCATTCATTCCAATGCTC: the PBM binding z-score was found to be 5.58.

On to TAGCCTACGTCAGATCGGGCCAGTATACGCTATA, for which the PBM binding z-score is -0.718.

ATCTCTAGGAAACAAGTTCAGTGAAAGAGAGGAC came in with a PBM binding z-score of 1.24.

As to CCAACTAGGTCAGAACAGGACAGTGAAGGATGAT, the PBM binding z-score worked out at 1.13.

CCGACTGCGGCATAAGGTTACCATAAGCCAGCCC gave a PBM binding z-score of 0.121.
